ELG1 repair inh = qHTS screen for small molecules that inhibit ELG1-dependent DNA repair in human embryonic kidney (HEK293T) cells expressing luciferase-tagged ELG1; hit rate 2.3% among 330,000; AID 504467, 2011; HEK293T ELG1-luciferase reporter, luminescence, 16 h; DNA damage induced by 5-fluorouridine; Potency, µM (doses to about 46.1 µM), actives largely listed as inhibitors; further: nearly all actives have a fitted effect of over 55% in size
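DMSO vehicle served as the neutral condition. Each well held 2,000 cells given 5-fluorouridine plus compound; after 16 hr at 37 °C/5% CO2, ONE-Glo was added and luciferase measured 30 min later.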
RORg inh = qHTS for inhibitors of ROR gamma transcriptional activity. AID 2551, 2010. Nuclear receptor ROR-gamma (Mus musculus), P51450. hit rate 5.4% among 310,000. Drosophila S2 Gal4-RORgamma UAS-luciferase reporter, 20 h. Potency, µM (titrated, usually from 53.6 µM), usual class: inhibitors; further: nearly all actives have a fitted effect of over 60% in size
Target sequence (P51450 whole entry, looked up, the tested form may be a part): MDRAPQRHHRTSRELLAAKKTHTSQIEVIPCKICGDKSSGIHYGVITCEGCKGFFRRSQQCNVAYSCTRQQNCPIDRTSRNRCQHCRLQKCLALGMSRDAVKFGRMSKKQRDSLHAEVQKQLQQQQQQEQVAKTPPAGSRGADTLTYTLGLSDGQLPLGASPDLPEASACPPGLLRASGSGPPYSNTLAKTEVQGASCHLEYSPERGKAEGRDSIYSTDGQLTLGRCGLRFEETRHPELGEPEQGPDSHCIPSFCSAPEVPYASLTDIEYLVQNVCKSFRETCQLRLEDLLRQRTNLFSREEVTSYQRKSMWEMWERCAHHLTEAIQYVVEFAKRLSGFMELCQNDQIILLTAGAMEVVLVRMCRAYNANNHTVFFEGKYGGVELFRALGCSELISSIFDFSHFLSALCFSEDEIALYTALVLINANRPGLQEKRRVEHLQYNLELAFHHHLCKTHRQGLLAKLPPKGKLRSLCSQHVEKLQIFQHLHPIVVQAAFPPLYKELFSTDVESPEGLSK
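Luminescence from a UAS-regulated Photinus luciferase reporter in stably transfected Drosophila Schneider cells is measured; decreased signal marks ROR gamma inhibition. Fusion expression is induced by 700 uM copper sulfate for 20 hr.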
SW480 rereplic = A quantitative high throughput screen for small molecules that induce DNA re-replication in SW480 colon adenocarcinoma cells; hit rate 1.8% among 340,000; SW480 DNA re-replication, Hoechst DNA content imaging, 48 h; AID 624297, 2012; Potency, µM (highest dose often 46.1 µM), usual class: activators; further: nearly all actives have a fitted effect of over 55% in size
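DNA re-replication was detected as more nuclei of elevated Hoechst intensity after 48 hr exposure to compound (23 nL pinned per well of 250 cells).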
MCF10A rerep = A quantitative high throughput screen for small molecules that induce DNA re-replication in MCF 10a normal breast cells; MCF 10A DNA re-replication, Hoechst nuclear intensity, 48 h; Potency, µM (highest dose often 46.1 µM), actives largely listed as activators; hit rate 2.9% among 350,000; further: nearly all actives have a fitted effect of over 50% in size
VP16 counter = VP16 counterscreen qHTS for inhibitors of ROR gamma transcriptional activity | hit rate 3.5% among 310,000 | Drosophila S2 Gal4-VP16 UAS-luciferase, luminescence, 20 h | AID 2546, 2010 | Potency, µM (top dose mostly 53.6 µM), most hits filed as inhibitors;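 further: Gal4-VP16 expression switched on by copper sulfate through the metallothionein promoter; nearly all actives have a fitted effect of over 50% in size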
Hits are given with their value; n = inactive; u = inconclusive; x = no result given; [ ] = another dose, or the depositor's remark. Sampled rows, rich in hits. Any-hit rate of the full collection: about 10%. The call rests on the fitted dose curve; in most records, active means well fitted curve in the direction sought with a large enough effect; inconclusive means small, poorly fitted or top-dose-only effect, or another doubt; inactive means no such curve, though single readings can be large; an effect the other way counts as inactive or inconclusive.

SMILES	ELG1 repair inh	RORg inh	SW480 rereplic	MCF10A rerep	VP16 counter
O=C(COC(=O)c1ccc([N+](=O)[O-])s1)NCc1ccccc1	n	11.2µM	n	n	n
CCC1NC(=S)N(C2CCCCC2)C1=O (centres undefined)	n	11µM	n	n	u
COC(=O)c1cc(NC(=O)Cc2coc3cc(OC)ccc23)cc(C(=O)OC)c1	16µM	n	n	n	n
Nc1ccc2cc3[nH]c4cc(N)ccc4c3nc2c1	x	x	3.3µM	18µM	x
Cc1oc(-c2ccccc2Cl)nc1CSCC(=O)NC1CC1	n	n	n	u	n
CN(C)c1ccc(C=c2c3ccccc3n3c2c2ccccc2[n+]3C)cc1	x	x	13µM	u	x
COc1ccc(C(=O)c2oc3ccc(OC)cc3c2N)cc1	u	u	n	25.9µM	n
CCC(=O)NC(=S)Nc1ccc(NC(=O)CC)cc1	u	n	n	n	n
CCCN(CC(=O)Nc1cc(Cl)ccc1Cl)C(=O)c1ccccn1	n	x	n	n	x
COc1ccc(C(=O)c2ccc(Cl)c([N+](=O)[O-])c2)cc1	n	u	0.82µM	3.66µM	n
COc1ccccc1C(=O)Nc1ccc2c(c1)CN(C(=O)CSC)CC2	n	n	u	12µM	n
Cc1ccc(C(=O)N/N=C2\CCc3ccccc32)c(C)c1	u	n	n	n	u
CC(=O)c1ccc(Oc2ncnc(N)c2[N+](=O)[O-])cc1	n	n	n	4.1µM	n
O=C(CN(C(=O)CCC(=O)Nc1ccccn1)c1ccc(F)cc1)NCCc1ccccc1	n	u	n	n	n
O=Cc1c(Cl)nc2ccccn2c1=O	n	n	u	26µM	n
N#Cc1ncc(-c2ccc3c(c2)OCCOCCOCCOCCO3)nc1C#N	n	13µM	u	18µM	u
O=C(/C=C/c1ccc(Cl)cc1)Nc1cc(S(=O)(=O)N2CCOCC2)ccc1N1CCOCC1	26µM	x	u	n	x
C[C@@H]1CC[C@H]2[C@H](C)[C@H]3CC[C@H]4C5[C@@H](O)CC6=CC(=O)CC[C@]6(C)[C@H]5C[C@H]4C3C(=O)N2C1 (some centres undefined)	x	n	x	x	n
NNc1nc(-c2ccccc2)c2cc(Cl)ccc2n1	n	13µM	n	10µM	n
COCCCNc1nc(=S)[nH]c2cc(OC)c(OC)cc12	n	u	n	n	n
S=C1NC(c2cccs2)=CC(c2ccc(Br)cc2)N1 (centres undefined)	n	3.55µM	20.6µM	u	3.98µM
COc1ccc(NC(=O)c2cnn(-c3ccccc3)c2C)cc1	u	u	n	n	n
Cc1cc(Cl)nc(-n2nc(C)cc2C)n1	u	3.5µM	n	n	13µM
COc1cccc(NC(=O)C/C(C)=N/NC(=O)c2ccccc2Cl)c1	n	u	n	n	n
COC(=O)Cc1ccc(NC(=S)NCCO)cc1	n	n	n[9.22 µM]	n	n
SMILES	ELG1 repair inh	RORg inh	SW480 rereplic	MCF10A rerep	VP16 counter
CCN(CC(=O)N1CCN(Cc2ccccc2)CC1)S(=O)(=O)c1ccc(F)cc1	n	n	n	n	n
CN(N)c1nc(-c2ccccc2)cc(-c2ccccc2)n1	u	13µM	n	u	u
CC(C)(C)c1ccc(-c2noc(-c3ccc4c(c3)CCO4)n2)cc1	u	n	4.61µM	u	n
CC(C)c1ccc(N(CC(=O)NCc2cccnc2)S(=O)(=O)c2ccccc2)cc1	n	u	n	n	n
Cc1cc(C)c2sc(N(CCCN(C)C)C(=O)c3ccc(S(=O)(=O)N4CCc5ccccc5C4)cc3)nc2c1	13µM	x	x	x	x
O=C(Nc1ccc(O)cc1)N1CCOCC1	n	n	n	n	n
CCCCn1c(-c2nn(C)c(C)c2Cl)n[nH]c1=S	n	3.16µM	n	n	u
O=C(Nc1nccs1)c1ccc(Cl)s1	u	10µM	n	n	n
COc1ccc(CN2CCN(C(=O)c3ccc(CNS(=O)(=O)c4ccc(C)cc4)cc3)CC2)c(OC)c1OC	9.2µM	n	n	n	n
Cc1cc(=O)[nH]c(N/N=C/c2sccc2C)n1	u	n	n	n	n
C=CCNc1cc(F)ccc1S(=O)(=O)NCC=C	n	x	n	n	x
CCNC(=S)/C(=C(/[O-])c1ccc([N+](=O)[O-])cc1)[n+]1ccccc1	n	n	n	n	n
COc1cc(/C=C2\SC(=S)N(CCC(=O)Nc3cccc(O)c3)C2=O)cc(OC)c1OC	u	n	n	u	u
CCCCNc1c(-c2ccc(SC3CCCCC3)cc2)nc2ccccn12	u	x	n	u	x
COc1ccc(CCNC(=O)COC(=O)Cc2c[nH]c3ccccc23)cc1OC	n	x	n	n	x
CCC(C)(C)c1ccc(OCCCC[n+]2ccccc2)c(C(C)(C)CC)c1	18µM	u	u	u	18µM
COC(=O)CN(c1cc([N+](=O)[O-])ccc1OC)S(C)(=O)=O	n	n	n	n	n
Cc1ccc(C)c(NC(=S)NCc2cccs2)c1	n	4µM	n	n	11µM
O=C(NC1CCCC1)c1cccc(S(=O)(=O)Nc2ccccc2F)c1	n	x	n	n	x
Cc1cc(=O)oc2cc(OCCCC[n+]3ccccc3)ccc12	n	n	n	n	n
Cc1ccc(-n2ncc3c(=O)[nH]c(SCC(=O)N4CCOCC4)nc32)cc1	n	n	n	26µM	n
CC(=O)n1cc([C@@H]2C=C(C(=O)N3CCN(Cc4ccccc4)CC3)O[C@H](OCc3ccc(CO)cc3)C2)c2ccccc21	9.2µM	n	n	u	n
Cc1nn(C)c(C(=O)NCc2ccc(Cl)cc2)c1Cl	u	u	n	n	4µM
Cc1ccc(C(=O)Sc2cccccc2=O)cc1	u	1.8µM	u	2.1µM	2.2µM
CN1C[C@@H]2[C@@H]3C(=O)N(C)C(=O)[C@@H]3[C@](Cc3ccccc3)(C1=O)N2C(=O)c1ccccc1	x	x	n	u	x
COc1cc2[nH]c(=S)n(CCN3CCOCC3)c(=O)c2cc1OC	n	u	n	u	n

Screens from PubChem BioAssay.
